The values that follow come from ChEMBL document CHEMBL3988442, “University of Dundee, Small-Polar-MMV Screening Library” (2021).

For some of these results: Potency and affinity values are given separately.

Holding throughout (set-up): scale not given: direction of the effect not stated beside the values
Assay [1] addresses Protein translocase subunit SecA (Escherichia coli (strain K12)) (UniProt P10408). As to the kind of experiment: Assay to Identify E. coli SecA ATPase Inhibitors. It is filed as functional. The settings on record: 30 µM.
Assay [2] has as its target T1, Ubiquitin-activating enzyme e1, putative (Leishmania donovani (strain BPK282A1)) (UniProt E9BSI1).
T1 sequence (whole entry): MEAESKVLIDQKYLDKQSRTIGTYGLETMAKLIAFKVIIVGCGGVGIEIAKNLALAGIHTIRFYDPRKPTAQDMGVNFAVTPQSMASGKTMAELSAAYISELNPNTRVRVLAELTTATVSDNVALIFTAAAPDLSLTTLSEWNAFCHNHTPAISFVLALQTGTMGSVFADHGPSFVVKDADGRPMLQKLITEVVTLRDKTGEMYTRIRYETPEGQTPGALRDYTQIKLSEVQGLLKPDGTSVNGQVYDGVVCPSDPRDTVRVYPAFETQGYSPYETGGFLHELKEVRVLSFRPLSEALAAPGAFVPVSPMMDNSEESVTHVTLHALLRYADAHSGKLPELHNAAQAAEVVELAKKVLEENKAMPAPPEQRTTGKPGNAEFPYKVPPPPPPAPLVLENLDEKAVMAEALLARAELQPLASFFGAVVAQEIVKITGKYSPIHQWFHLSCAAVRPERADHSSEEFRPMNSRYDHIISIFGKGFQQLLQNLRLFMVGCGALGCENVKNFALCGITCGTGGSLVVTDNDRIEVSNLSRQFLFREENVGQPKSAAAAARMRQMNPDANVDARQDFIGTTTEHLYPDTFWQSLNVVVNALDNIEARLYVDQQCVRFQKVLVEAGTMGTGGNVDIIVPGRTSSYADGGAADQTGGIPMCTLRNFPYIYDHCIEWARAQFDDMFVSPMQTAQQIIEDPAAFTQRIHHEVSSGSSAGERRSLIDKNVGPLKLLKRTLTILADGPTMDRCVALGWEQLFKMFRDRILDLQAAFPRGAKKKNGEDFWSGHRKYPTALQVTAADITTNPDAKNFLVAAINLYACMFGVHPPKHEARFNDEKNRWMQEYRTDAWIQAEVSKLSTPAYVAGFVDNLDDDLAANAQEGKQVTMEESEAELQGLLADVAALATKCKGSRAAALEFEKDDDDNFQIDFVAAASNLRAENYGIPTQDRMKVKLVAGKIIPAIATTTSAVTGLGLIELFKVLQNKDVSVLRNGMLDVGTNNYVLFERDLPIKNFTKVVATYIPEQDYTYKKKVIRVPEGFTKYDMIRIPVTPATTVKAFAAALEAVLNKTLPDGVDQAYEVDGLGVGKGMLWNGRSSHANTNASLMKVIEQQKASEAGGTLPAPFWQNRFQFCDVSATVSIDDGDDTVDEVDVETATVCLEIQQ
As to the kind of experiment: Leishmania donovani Ubiquitin Activating Enzyme (LdE1). The settings on record: 30 µM. The class given is functional.

The target in assay [3] is AMP-activated protein kinase, AMPK (Homo sapiens) (UniProt P54646+O43741+P54619+Q9UGJ0+Q9Y478+Q13131+Q9UGI9). As to the kind of experiment: AMP-dependent Kinase enzyme assay. An in vitro enzyme assay that detects ADP turnover that is directly proportional to AMPK activity. This uses naive AMPK that is activated during the assay with MK-8722. It is filed as functional. Conditions: 30 µM.

The target in assay [4] is Sialic acid-binding Ig-like lectin 9 (Homo sapiens) (UniProt Q9Y336). As to the kind of experiment: Hs-Siglec9 ALPHAscreen SOP 20170721. The settings on record: 10 µM. In general terms: Bead proximity is the source of the signal in Alpha formats.
Sequence of Sialic acid-binding Ig-like lectin 9 (Homo sapiens) (Q9Y336 whole entry): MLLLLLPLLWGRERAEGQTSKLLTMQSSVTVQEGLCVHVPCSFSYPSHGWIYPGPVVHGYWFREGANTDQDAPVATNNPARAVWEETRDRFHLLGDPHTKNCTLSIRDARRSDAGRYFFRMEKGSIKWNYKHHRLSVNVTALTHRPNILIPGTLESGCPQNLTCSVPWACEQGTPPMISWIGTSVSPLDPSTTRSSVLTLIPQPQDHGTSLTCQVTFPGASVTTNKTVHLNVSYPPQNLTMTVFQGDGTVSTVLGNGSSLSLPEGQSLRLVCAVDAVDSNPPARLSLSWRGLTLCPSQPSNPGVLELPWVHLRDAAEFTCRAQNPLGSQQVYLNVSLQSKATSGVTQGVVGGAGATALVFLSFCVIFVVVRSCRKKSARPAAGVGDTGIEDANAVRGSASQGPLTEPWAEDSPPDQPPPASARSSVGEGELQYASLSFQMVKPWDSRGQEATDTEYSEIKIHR
The subject of assay [5] is Trypanosoma cruzi. As to the kind of experiment: Trypanosoma cruzi phosphomannomutase and mannose-1-phosphate guanylyltransferase assay. The class given is functional. Conditions: 10 µM.
The target of assay [6] is T2, Arginase-2, mitochondrial (Homo sapiens) (UniProt P78540).
T2 sequence (whole entry): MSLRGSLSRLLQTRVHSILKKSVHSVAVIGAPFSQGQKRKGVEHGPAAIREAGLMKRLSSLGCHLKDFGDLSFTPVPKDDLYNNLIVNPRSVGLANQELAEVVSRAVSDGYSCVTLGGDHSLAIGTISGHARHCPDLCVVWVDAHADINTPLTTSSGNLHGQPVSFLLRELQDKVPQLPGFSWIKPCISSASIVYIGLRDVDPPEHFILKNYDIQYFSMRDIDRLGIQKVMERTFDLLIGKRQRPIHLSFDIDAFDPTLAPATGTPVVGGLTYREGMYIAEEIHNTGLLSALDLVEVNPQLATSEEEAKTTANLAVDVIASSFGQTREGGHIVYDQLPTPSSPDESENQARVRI
As to the kind of experiment: in vitro enzyme assay to detect the production of urea directly proportional to the activity of Arginase II. Note: in the data most compounds retested in dose-response had high values. The settings on record: 33.3 µM. The class given is functional.

In assay [7] the target is T3, Proteasome subunit beta (Trypanosoma cruzi) (UniProt O96673).
T3 sequence (whole entry): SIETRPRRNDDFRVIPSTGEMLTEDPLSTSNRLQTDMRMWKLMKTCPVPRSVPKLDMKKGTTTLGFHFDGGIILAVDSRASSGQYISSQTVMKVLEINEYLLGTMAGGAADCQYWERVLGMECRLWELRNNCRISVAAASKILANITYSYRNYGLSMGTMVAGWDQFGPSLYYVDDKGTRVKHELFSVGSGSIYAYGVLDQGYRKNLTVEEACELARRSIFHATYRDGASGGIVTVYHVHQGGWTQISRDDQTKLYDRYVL
As to the kind of experiment: Trypanosoma cruzi proteasome chymotrypsin-like activity (TcProtChymo) assay. Note: in the data most compounds retested in dose-response had high values. It is filed as functional. Conditions: 9.37 µM.

Assay [8] is filed under the species Homo sapiens. As to the kind of experiment: To identify inhibition of the IFN signalling (Jak-Stat) pathway via expression of an eGFP reporter gene under the control of an IFN-stimulated response element (ISRE) containing MxA promoter. It is filed as functional. The settings on record: 30 µM. Background: A reporter such as luciferase makes a cellular process visible.

For assay [9], the target named is T4, Tyrosyl-tRNA synthetase, putative (Trypanosoma cruzi (strain CL Brener)) (UniProt Q4DSP6).
T4 sequence (whole entry): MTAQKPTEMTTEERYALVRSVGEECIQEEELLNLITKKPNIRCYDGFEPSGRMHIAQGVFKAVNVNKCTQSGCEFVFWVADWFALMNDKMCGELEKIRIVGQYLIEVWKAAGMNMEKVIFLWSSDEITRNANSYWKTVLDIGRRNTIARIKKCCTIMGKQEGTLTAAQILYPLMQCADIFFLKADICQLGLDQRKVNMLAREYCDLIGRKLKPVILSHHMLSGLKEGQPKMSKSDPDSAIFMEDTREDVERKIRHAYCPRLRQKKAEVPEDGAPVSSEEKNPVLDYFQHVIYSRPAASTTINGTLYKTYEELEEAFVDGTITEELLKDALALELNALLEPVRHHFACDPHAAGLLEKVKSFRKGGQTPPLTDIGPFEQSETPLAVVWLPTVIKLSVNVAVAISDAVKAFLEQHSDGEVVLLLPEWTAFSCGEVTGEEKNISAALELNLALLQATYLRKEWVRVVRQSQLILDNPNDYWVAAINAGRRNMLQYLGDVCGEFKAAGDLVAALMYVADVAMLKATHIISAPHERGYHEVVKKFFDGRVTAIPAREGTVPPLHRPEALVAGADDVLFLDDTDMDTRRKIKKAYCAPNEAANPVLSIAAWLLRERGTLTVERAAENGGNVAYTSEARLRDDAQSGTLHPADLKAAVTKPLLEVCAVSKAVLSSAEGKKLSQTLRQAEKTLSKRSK
As to the kind of experiment: Trypanosoma cruzi tyrosyl tRNA synthetase (TcYRS) _High Tyrosine SOP. Note: in the data most compounds retested in dose-response had high values. It is filed as functional. Conditions: 30 µM.

Assay [10] deals with T4, Tyrosyl-tRNA synthetase, putative (Trypanosoma cruzi (strain CL Brener)). As to the kind of experiment: Trypanosoma cruzi tyrosyl tRNA synthetase (TcYRS) SOP. It is filed as functional. Conditions: 30 µM.
Assay [11] addresses Chromo domain-containing protein 1 (Saccharomyces cerevisiae (strain ATCC 204508 / S288c) (Baker's yeast)) (UniProt P32657). As to the kind of experiment: ScCHD-1 Enzyme Inhibition Assay. Note: in the data most compounds retested in dose-response had high values. The settings on record: 30 µM. It is filed as functional.

Sequence of Protein translocase subunit SecA (Escherichia coli (strain K12)) (P10408 whole entry): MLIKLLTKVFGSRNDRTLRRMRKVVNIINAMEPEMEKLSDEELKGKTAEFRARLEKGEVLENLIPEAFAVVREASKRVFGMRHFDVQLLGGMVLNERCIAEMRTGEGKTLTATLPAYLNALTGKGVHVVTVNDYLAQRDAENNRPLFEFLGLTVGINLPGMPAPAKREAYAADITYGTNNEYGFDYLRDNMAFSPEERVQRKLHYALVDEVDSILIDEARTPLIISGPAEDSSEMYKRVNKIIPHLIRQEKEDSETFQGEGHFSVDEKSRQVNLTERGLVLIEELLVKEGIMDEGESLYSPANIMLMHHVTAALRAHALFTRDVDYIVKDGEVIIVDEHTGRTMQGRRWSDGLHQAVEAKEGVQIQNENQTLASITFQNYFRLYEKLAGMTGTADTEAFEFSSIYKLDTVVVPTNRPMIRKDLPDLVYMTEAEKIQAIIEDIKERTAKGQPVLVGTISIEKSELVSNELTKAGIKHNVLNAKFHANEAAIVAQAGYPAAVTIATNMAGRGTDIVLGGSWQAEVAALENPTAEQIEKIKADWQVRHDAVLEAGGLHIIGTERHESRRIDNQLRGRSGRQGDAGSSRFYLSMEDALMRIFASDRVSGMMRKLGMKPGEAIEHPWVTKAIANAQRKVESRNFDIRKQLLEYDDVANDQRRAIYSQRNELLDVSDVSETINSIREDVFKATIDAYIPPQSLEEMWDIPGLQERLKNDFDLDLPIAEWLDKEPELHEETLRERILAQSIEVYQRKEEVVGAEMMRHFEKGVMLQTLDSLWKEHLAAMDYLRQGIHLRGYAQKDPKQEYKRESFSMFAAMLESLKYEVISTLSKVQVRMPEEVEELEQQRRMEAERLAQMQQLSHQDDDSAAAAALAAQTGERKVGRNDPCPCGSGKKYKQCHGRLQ
Sequence of Chromo domain-containing protein 1 (Saccharomyces cerevisiae (strain ATCC 204508 / S288c) (Baker's yeast)) (P32657 whole entry, the tested form may be a part): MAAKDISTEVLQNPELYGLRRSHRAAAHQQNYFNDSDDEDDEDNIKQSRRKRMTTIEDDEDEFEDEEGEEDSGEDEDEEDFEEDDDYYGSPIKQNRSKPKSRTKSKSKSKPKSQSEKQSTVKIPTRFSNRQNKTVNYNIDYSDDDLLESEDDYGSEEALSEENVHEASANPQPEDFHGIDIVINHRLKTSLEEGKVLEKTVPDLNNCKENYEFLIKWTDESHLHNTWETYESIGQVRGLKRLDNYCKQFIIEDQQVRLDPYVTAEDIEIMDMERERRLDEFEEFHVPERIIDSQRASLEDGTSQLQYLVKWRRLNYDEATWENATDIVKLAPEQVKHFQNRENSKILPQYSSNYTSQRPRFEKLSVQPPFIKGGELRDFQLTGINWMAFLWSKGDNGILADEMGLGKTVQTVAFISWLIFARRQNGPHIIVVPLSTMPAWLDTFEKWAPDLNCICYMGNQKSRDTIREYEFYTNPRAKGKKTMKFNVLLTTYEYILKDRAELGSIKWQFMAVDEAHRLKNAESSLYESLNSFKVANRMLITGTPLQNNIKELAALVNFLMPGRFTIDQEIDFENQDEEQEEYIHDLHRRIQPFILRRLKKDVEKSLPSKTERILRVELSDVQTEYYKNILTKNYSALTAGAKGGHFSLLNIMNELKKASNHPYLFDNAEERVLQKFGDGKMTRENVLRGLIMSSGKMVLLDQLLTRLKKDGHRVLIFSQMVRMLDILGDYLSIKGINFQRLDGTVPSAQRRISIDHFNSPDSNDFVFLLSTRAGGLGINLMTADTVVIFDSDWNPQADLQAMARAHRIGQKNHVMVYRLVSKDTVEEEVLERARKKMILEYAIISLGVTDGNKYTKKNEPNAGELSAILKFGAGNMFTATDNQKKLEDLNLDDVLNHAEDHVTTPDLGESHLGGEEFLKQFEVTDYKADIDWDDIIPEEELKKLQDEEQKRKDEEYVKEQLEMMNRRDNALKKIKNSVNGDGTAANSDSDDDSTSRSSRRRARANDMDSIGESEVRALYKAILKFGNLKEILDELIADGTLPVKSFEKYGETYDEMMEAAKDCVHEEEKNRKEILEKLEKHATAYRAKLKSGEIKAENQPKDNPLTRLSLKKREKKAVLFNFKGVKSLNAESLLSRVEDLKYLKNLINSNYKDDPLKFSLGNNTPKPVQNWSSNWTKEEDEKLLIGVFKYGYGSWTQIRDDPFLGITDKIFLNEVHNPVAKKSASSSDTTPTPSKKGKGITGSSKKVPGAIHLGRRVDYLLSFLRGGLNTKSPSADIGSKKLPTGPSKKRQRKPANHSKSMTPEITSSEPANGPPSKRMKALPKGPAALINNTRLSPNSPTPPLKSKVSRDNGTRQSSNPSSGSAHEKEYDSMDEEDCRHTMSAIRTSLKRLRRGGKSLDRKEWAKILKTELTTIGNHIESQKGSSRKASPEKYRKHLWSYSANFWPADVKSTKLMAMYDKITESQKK

On to `OC(CN1CCCCCCC1)c1ccc(F)cc1` (stereo not drawn), for which the Percent Effect was 0.984% in [1]; 10.5% in assay [2]; -3.76% in [3]; -5.28% in assay [4]; 7.33% in assay [5]; -1.15% in assay [6]. In addition, the Percent Effect in assay [7] was 15.4%; in assay [8], 11.7%; in [9], 7.35%; in assay [10], 19.5%; in [11], -11.6%.

Take `Cc1ccc(NC2CCN(C(=O)c3cc[nH]n3)CC2)nn1`: the Percent Effect was -0.868% in [1]; 0% in [2]; 8.84% in assay [3]; 3.52% in assay [4]; -3.01% in [5]; 1.53% in assay [6]. Also, the Percent Effect is 10.7% in assay [7]; -13.4% in assay [8]; -0.49% in assay [9]; -2.44% in [10]; 7.64% in [11].

Take `O=C(c1cccnc1)N1CCC2(CC1)CCN(c1ccsc1)C2=O`: the Percent Effect in assay [1] was -4.05%; in assay [2], -2.6%; in [3] it was 1.54%; in [4], -7.82%; in assay [5], -1.28%; in assay [6] it was -4.52%. The Percent Effect in assay [7] is 12%; in [8], -7.6%; in assay [9] it was -5.29%; in assay [10] it was -6.41%; in assay [11] it was 0.0389%.

As to `COc1cccc(CN2CCC(c3nccn3C(C)C)CC2)c1`, the Percent Effect was -3.84% in assay [1]; 15.6% in assay [2]; 0.593% in assay [3]; 14.9% in assay [4]; 4.23% in assay [5]; -5.52% in assay [6]. Also, the Percent Effect in assay [7] was 11.5%; in assay [8], -3.74%; in assay [9], 7.53%; in assay [10], 21%; in assay [11], -7.09%.

For `CCC(C)N(C)CCNC(=O)NCc1cccc(-n2cncn2)c1` (stereo not drawn), the Percent Effect was -5.23% in assay [1]; 5.41% in [2]; -2.01% in assay [3]; 27.3% in assay [4]; 4.59% in assay [5]; 0.248% in assay [6]. Also, the Percent Effect in [7] was 9.87%; in [8] it was -1.6%; in assay [9] it was 2.15%; in [10], 6.17%; in assay [11], -12.3%.

As to `Cc1nc(CCCNC(=O)C2CC(=O)N(C3CC3)C2)sc1C` (stereo not drawn), the Percent Effect in assay [1] was 6.83%; in assay [2], 16.4%; in assay [3], -10.9%; in assay [4], 5.44%; in assay [5] it was 1.59%; in assay [6], -10.8%. Also, the Percent Effect came to 16.9% in assay [7]; 25.5% in assay [8]; 8.33% in assay [9]; 28.4% in [10]; 2.71% in [11].

Take `Cn1ccc(C(=O)N2CCCC(n3cncn3)C2)cc1=O` (stereo not drawn): the Percent Effect in [1] is -7.5%; in assay [2], 10.4%; in [3], -3.42%; in assay [4], 0.542%; in assay [5], 5.97%; in [6], -6.11%. Besides, the Percent Effect was 11.9% in assay [7]; -3.24% in [8]; 3.81% in [9]; 9.41% in assay [10]; -18.8% in [11].

For the compound `COc1nc2c(cc1C(=O)N1C[C@H](N)C[C@H]1C(=O)NC(C)C)CCC2`, the Percent Effect is -3.3% in assay [1]; 18.1% in assay [2]; -10.6% in [3]; 9.06% in [4]; 6.51% in [5]; 8.83% in assay [6]. In addition, the Percent Effect in assay [7] is 16.3%; in assay [8], 9.52%; in [9], 6.32%; in assay [10] it was 15.4%; in assay [11], -4.1%.
